# Rows were chosen to be rich in hits. Some 3.2% of all compounds tested hit in one or more screens of this group.
# SKN-1 block = suppressors of acrylamide-induced Pgst-4::GFP reporter in worms, primary screen, SKN-1 inhibitor project, whole organism, uHTS, GFP/RFP fluorescence ratio, strain VP596; C. elegans VP596 Pgst-4::GFP/RFP ratio, 24 h; inhibition, % at 21.8 µM; 0.49% of 360,000 active; AID 624304, 2012;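 active = interference check ratio from 0.5 to 1.5 plus GFP to RFP signal ratio inhibition reaching or exceeding a fixed threshold, cut at about 30% in these data, passing the limit was not always enough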
# NRP1-CendR mod = modulators of CendR peptide binding to NRP-1, primary screen, biochemical, fluorescence polarization, uHTS; Neuropilin-1 (Homo sapiens), O14786; FAM-RPARPAR peptide binding to NRP-1; inhibition, % at 25 µM; 0.85% of 360,000 active;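 active = inhibition or corrected inhibition above about 18%, plus a signal ratio from 0.5 to 1.5, limit read from the data, passing the limit was not always enough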
# Target sequence (O14786 whole entry, looked up): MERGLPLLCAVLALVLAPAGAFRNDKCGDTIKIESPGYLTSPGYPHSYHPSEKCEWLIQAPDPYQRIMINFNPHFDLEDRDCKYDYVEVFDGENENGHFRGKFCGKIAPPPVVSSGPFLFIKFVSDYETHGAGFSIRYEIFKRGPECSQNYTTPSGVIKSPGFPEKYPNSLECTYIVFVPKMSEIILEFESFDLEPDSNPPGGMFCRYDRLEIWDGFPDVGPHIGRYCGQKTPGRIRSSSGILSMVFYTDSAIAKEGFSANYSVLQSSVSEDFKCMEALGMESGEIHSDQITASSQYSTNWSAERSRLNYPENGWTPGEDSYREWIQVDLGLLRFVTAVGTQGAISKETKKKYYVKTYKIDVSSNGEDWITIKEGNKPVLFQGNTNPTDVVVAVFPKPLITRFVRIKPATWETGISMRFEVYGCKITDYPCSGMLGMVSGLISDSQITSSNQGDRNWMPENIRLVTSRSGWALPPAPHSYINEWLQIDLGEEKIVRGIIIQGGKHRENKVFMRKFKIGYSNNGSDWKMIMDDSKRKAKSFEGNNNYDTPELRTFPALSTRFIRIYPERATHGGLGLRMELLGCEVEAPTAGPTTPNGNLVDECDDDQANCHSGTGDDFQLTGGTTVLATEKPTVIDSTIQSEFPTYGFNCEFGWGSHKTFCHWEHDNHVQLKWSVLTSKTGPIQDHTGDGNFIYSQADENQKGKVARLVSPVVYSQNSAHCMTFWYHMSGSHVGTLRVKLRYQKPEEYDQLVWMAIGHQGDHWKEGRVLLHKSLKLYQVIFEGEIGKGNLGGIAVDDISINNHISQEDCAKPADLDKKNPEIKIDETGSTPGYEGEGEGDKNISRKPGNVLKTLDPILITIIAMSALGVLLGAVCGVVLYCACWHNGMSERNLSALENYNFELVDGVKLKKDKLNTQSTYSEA
# MEKK2 WT-MEK5 = modulators of MEK5 binding to wildtype MEKK2, primary screen, biochemical, multiplex bead flow cytometry, Alexa488-MEK5. AID 1531, 2009. Alexa488-MEK5 binding to MEKK2 WT; actives lie on both sides. 1.1% of 290,000 active. binding response (% of control), % at 10 µM; in the data active = binding response below about 67% or above about 130%
# MEKK3 PB1 HTS = modulators of MEKK3-MEK5 PB1 binding, primary screen, biochemical, wildtype MEKK3, multiplex bead flow cytometry, Alexa488-MEK5; AID 1529, 2009; Mitogen-activated protein kinase kinase kinase 3 (Homo sapiens), Q99759; 1.4% of 290,000 active; binding response (% of control), % at 10 µM; bead-based flow cytometry, Alexa488-MEK5 binding to MEKK3; actives lie on both sides; 0 = blocked by unlabeled MEK5, 100 = vehicle;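 active = binding response more than 3 SD above or below the average of its plate-row segment, actives on both sides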;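 note: Alexa488 bead fluorescence after subtracting the streptavidin-only scavenger bead signal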
# MEKK2mut PB1 HTS = MEK5 binding signal on mutant MEKK2 PB1, primary screen, biochemical, multiplex bead flow cytometry, Alexa488-MEK5 | AID 1530, 2009 | Alexa488-MEK5 binding to MEKK2 mutant | 0.35% of 290,000 active | percent response, % at 10 µM; in the data active = percent response above about 24%, passing the limit was not always enough
# MEKK2wt confirm = modulators of MEK5 binding to wildtype MEKK2, confirmation, biochemical, single concentration, multiplex bead flow cytometry. shares compounds with MEKK3 PB1 HTS. Alexa488-MEK5 binding to MEKK2 WT; actives lie on both sides. binding response (% of control), % at 10 µM. 2.4% of 5,900 active; in the data active = binding response below about 16% or above about 210%; inactive = in between
# MEKK2mut confirm = mutant MEKK2 PB1-MEK5 binding signal retest – biochemical, single concentration, multiplex bead flow cytometry, confirmation; Alexa488-MEK5 binding to MEKK2 mutant; percent response, % at 10 µM; AID 1893, 2009; shares compounds with MEKK3 PB1 HTS; 2% of 5,900 active; in the data active = percent response mostly above about 71%, no sharp cut-off; inactive = mostly below about 38%;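 note: higher means compound restores mutant binding toward wildtype level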
# MEKK3-MEK5 inh = MEKK3 wild-type PB1 binding to MEK5, inhibitors, confirmation, biochemical, bead multiplex flow cytometry, single concentration, wildtype | 1.8% of 5,900 active | shares compounds with MEKK3 PB1 HTS | Alexa488-MEK5 binding to MEKK3; active compounds read low | binding response (% of control), % at 10 µM;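 active = binding response below 72% of control, or above a set upper limit, though filed actives all read lower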;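 note: 100% = DMSO only wells and 0% = binding blocked by excess unlabeled MEK5; lower values mean stronger disruption of MEK5 binding to MEKK3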
# An asterisk follows results filed as active; / = no result given; ! = a repeat was not active; [ ] = remark or other dose.
SMILES,SKN-1 block,NRP1-CendR mod,MEKK2 WT-MEK5,MEKK3 PB1 HTS,MEKK2mut PB1 HTS,MEKK2wt confirm,MEKK2mut confirm,MEKK3-MEK5 inh
CCOCCCN1CN(Cc2ccccc2)CNC1=S,-5,3,104,128*,0,106,4,100
Cc1cc(SCc2ccc(F)cc2)nc(=O)[nH]1,-2,-33,99,101,-3,/,/,/
Cn1cccc1/C=C1\SC(=S)N(NC(=O)c2ccc(F)cc2)C1=O,22,-80,84,97,-11,/,/,/
CSc1cccc(NC(=S)N(CCCN2CCCC2)Cc2cccn2Cc2ccc(Cl)cc2)c1,7,8,270*,113,94*,245*,77*,111
CNS(=O)(=O)c1ccc(NCC2COc3ccccc3O2)c([N+](=O)[O-])c1 (stereo not drawn),-1,-3,103,133*,-1,102,0,101
Cc1cccc(C)c1N1C(=O)c2ccccc2NC(=O)C1C(=O)NCC(C)C (stereo not drawn),-5,-15,/,/,/,/,/,/
CN(C)CCCN(C(=O)c1ccc2c(c1)CCCC2)c1nc2ccc(F)cc2s1,-2,-8,142*,138*,7,150,30,106
CC(C)CN(C(=O)COC(=O)Cc1c[nH]c2ccccc12)c1c(N)n(Cc2ccccc2)c(=O)[nH]c1=O,1,-5,/,/,/,/,/,/
CN(C)S(=O)(=O)c1cccc(COc2ncnc3c(Cl)cc(Cl)cc23)c1,7,2,101,101,-3,/,/,/
NC(=O)CSc1nnc(Cc2ccc3c(c2)OCO3)o1,-4,6,124,143*,6,1.0*[inhibitor],-29,2.0*
C#CCOCCOCCOCCNc1nc(N2CCN(C(=O)[C@H]([C@@H](C)CC)n3cc([C@@H](N)Cc4ccc(O)cc4)nn3)CC2)nc(N2CCN(C(=O)[C@H]([C@@H](C)CC)n3cc([C@@H](N)Cc4ccc(O)cc4)nn3)CC2)n1,-2,-5,151*,108,31,136,15,104
CN(C)c1nc(Cl)nc2c1nc(Cl)n2C1CCCCO1 (stereo not drawn),8,-2,/,/,/,/,/,/
COc1ccc2[nH]c(CN3CCC(n4nccc4NC(=O)C4CC4)CC3)c(C)c2c1,2,2,111,102,7,/,/,/
Cc1nn(Cc2ccccc2)c(Cl)c1C(=O)OCC(=O)NC(=O)NC12CC3CC(CC(C3)C1)C2,-2,-8,106,145*,1,98,-7,101
CC(C)NC(=O)C1(C)CN(S(C)(=O)=O)CC(=O)N1CCCN1CCOCC1 (stereo not drawn),-8,7,/,/,/,/,/,/
Cc1nc(NC(=O)CSC2=NCCS2)sc1C(=O)N(C)C,3,-2,107,102,7,/,/,/
COc1cccc(/C=N/NC(=O)CCCc2ccc(OC)c(C)c2)c1,12,11,110,156*,1,102,2,104
O=Cc1cc(OCc2ccccc2)ccc1[B-](F)(F)F,-8,-10,/,/,/,/,/,/

# Bioassay records deposited in PubChem by several laboratories.
